The record followed here is ChEMBL document CHEMBL2218924, “A broad activity screen in support of a chemogenomic map for kinase signalling research and drug discovery” (Biochem J, 2013).

The structures appear in SMILES notation.

For assay [1], the target named is Death-associated protein kinase 1 (Homo sapiens) (UniProt P53355). The following applies: at 1 µM.
In assay [2] the target is Death-associated protein kinase 2 (Homo sapiens) (UniProt Q9UIK4). The following applies: at 1 µM.
Assay [3] has the same target. As to conditions: at 10 µM.
Assay [4] concerns the target T1, Myotonin-protein kinase (Homo sapiens) (UniProt Q09013).
T1 sequence (whole entry): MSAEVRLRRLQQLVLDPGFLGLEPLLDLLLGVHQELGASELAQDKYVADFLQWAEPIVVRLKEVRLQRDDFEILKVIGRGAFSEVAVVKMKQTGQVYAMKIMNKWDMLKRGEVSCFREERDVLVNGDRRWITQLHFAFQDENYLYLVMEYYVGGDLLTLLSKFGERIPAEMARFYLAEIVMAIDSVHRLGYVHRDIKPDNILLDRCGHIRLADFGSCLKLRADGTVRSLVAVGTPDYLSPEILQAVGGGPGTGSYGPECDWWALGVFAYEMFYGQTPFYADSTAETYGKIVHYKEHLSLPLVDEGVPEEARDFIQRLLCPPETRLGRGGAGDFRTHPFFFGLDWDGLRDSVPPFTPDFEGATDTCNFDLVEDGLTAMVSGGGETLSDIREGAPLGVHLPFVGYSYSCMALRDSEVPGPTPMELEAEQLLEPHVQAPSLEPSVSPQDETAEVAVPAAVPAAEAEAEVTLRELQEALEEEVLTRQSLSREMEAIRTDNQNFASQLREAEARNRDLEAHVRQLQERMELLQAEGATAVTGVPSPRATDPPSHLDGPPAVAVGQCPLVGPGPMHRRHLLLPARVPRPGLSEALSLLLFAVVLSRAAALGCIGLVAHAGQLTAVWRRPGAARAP
As to conditions: at 1 µM.

For assay [5], the target named is T1, Myotonin-protein kinase (Homo sapiens). The following applies: at 10 µM.
The target of assay [6] is T2, Serine/threonine-protein kinase DCLK2 (Homo sapiens) (UniProt Q8N568).
T2 sequence (whole entry): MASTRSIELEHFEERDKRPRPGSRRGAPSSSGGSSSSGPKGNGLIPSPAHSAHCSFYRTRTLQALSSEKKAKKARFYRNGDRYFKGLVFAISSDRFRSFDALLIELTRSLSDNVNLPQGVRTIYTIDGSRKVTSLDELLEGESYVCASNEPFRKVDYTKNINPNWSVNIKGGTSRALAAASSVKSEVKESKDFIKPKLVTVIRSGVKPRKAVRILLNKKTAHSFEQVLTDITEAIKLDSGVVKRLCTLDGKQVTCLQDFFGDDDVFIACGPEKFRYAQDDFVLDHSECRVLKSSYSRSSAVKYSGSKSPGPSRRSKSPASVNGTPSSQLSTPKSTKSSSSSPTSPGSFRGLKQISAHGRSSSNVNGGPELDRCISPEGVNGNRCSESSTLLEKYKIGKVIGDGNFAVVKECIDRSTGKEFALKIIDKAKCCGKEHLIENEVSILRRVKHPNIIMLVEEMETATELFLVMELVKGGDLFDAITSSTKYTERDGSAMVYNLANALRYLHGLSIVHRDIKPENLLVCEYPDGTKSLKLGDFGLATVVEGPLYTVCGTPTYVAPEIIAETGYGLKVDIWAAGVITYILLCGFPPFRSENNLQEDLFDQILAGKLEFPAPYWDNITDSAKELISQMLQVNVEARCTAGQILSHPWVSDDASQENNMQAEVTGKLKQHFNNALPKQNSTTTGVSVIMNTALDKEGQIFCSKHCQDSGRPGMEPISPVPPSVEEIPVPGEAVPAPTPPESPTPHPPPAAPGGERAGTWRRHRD
As to conditions: at 1 µM.

Assay [7] deals with T2, Serine/threonine-protein kinase DCLK2 (Homo sapiens). As to conditions: at 10 µM.
In assay [8] the target is T3, Discoidin domain-containing receptor 2 (Homo sapiens) (UniProt Q16832).
T3 sequence (whole entry): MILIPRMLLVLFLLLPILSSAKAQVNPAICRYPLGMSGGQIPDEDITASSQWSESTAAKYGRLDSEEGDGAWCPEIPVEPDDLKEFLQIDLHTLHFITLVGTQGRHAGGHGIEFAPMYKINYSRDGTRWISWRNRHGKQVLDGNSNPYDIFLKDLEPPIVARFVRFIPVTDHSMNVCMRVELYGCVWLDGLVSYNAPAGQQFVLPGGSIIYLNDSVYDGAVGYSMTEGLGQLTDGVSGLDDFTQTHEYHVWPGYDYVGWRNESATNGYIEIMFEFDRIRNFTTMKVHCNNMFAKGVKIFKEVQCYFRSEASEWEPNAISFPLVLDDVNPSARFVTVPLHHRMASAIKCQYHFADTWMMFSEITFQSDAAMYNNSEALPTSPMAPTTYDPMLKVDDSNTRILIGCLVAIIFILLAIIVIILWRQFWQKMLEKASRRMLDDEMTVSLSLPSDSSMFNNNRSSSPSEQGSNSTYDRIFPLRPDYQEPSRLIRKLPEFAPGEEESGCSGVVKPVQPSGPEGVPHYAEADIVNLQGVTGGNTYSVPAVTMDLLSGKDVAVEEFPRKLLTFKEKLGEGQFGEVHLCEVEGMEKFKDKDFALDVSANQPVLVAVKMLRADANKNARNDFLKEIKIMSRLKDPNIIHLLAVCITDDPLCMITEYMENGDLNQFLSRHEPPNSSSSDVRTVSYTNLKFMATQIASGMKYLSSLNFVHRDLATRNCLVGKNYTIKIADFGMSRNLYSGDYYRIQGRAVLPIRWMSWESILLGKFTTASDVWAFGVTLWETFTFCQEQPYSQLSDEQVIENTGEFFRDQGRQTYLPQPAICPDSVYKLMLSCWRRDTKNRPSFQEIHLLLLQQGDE
As to conditions: at 1 µM.

Assay [9] deals with T3, Discoidin domain-containing receptor 2 (Homo sapiens). As to conditions: at 10 µM.
Assay [10] concerns the target Death-associated protein kinase 1 (Homo sapiens) (UniProt P53355). As to conditions: at 10 µM.

Chain of Death-associated protein kinase 1 (Homo sapiens) (P53355 whole entry, looked up): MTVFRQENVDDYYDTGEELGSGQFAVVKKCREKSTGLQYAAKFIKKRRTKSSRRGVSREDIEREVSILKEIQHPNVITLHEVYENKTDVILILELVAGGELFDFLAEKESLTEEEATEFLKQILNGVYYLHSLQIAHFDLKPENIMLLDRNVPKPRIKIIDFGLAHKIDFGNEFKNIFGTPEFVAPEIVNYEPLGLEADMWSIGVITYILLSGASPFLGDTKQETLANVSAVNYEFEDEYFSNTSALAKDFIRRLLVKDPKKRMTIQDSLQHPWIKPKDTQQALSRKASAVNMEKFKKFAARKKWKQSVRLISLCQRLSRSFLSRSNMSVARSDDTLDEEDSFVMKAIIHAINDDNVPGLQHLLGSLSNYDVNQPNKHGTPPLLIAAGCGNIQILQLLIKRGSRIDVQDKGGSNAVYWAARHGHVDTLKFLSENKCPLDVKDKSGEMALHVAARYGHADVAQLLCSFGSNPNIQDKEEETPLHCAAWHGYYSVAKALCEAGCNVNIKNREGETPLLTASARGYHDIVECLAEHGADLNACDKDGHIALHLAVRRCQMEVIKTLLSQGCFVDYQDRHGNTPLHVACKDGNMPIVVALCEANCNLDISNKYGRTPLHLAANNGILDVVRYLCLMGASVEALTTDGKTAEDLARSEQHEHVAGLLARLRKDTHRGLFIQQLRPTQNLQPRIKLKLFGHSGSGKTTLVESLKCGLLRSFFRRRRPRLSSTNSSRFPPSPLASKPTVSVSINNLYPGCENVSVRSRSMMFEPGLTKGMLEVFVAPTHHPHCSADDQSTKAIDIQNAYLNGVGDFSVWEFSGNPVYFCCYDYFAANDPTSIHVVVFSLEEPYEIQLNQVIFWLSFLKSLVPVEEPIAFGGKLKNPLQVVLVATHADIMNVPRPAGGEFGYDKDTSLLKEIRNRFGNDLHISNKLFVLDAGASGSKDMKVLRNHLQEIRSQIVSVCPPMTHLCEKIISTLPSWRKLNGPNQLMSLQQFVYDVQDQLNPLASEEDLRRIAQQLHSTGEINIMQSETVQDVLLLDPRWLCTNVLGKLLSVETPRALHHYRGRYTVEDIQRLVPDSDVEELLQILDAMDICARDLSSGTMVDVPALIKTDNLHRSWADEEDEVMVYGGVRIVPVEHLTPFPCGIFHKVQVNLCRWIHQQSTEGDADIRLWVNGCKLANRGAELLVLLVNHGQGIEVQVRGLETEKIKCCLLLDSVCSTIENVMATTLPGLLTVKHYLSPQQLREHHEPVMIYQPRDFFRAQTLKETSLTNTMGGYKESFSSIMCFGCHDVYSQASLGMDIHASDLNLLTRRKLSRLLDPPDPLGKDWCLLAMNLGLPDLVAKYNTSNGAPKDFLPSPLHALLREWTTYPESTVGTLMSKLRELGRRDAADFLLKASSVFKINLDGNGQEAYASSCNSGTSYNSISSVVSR
Chain of Death-associated protein kinase 2 (Homo sapiens) (Q9UIK4 whole entry, looked up): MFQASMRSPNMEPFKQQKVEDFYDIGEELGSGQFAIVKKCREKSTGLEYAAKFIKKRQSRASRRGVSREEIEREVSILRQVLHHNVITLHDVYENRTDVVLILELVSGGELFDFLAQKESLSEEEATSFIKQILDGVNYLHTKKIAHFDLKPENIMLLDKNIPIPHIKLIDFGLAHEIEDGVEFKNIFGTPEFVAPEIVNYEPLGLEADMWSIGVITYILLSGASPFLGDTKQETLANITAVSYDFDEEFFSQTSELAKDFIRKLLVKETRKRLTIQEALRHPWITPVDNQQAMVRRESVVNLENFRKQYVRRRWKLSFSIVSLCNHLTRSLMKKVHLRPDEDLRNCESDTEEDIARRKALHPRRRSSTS

A word on the residual activity: it is the signal under treatment as a percentage of the control signal. Take `O=c1cc(N2CCOCC2)oc2c1ccc1ccccc12`: the residual activity in assay [1] is 90%.

As for `CC(C)n1cnc2c(NCc3ccccc3)nc(NCCCO)nc21`, the residual activity in assay [1] is 83%.

With `O=C1c2ccccc2-c2nc3nnnn3nc21`, the residual activity in assay [2] was 101%; in assay [3], 114%; in [4] it was 127%; in assay [5] it was 148%.

In the case of `CC(C)[C@H](CO)Nc1nc(Nc2cccc(Cl)c2)c2ncn(C(C)C)c2n1`, the residual activity in assay [1] came to 87%; in [6] it was 128%; in assay [7], 139%; in assay [8] it was 91%; in assay [9] it was 92%; in [4], 98%. The residual activity in [5] stood at 89%.

As to `NC(=O)Nc1sc(-c2ccc(F)cc2)cc1C(N)=O`, in [1], the residual activity was determined as 83%.

For `N#Cc1cnc2cnc(NCc3cccnc3)cc2c1Nc1ccc(F)c(Cl)c1`, in [1], the residual activity came out at 69%.

In the case of `C[C@@H](N)[C@H]1CC[C@H](C(=O)Nc2ccncc2)CC1`, the residual activity in assay [1] is 102%.

In the case of `N#CC(C#N)=C(N)/C(C#N)=C/c1ccc(O)cc1`, the residual activity in [1] is 85%.

As for `O=C1NC(=O)c2c1c1c3ccccc3n3c1c1c2c2ccccc2n1C1CCC3O1`, the residual activity in assay [1] turned out to be 49%; in assay [10], 60%; in assay [2], 54%; in assay [3], 20%; in [8] it was 77%; in assay [9], 81%.

For `COc1cc2ncc(-c3ccccc3)nc2cc1OC`, in assay [1], the residual activity turned out to be 87%.

`COC(=O)[C@@]1(O)C[C@H]2O[C@]1(C)n1c3ccccc3c3c4c(c5c6ccccc6n2c5c31)C(=O)NC4`: the residual activity was 48% in assay [1]; 10% in [10]; 12% in assay [2]; -3% in assay [3]; 75% in assay [6]; 41% in assay [7]. Also, the residual activity was found to be 56% in assay [8], 17% in assay [9], 116% in assay [4] and 65% in assay [5].

As for `COc1cc(OC)c(/C=C2\C(=O)Nc3ccccc32)c(OC)c1`, the residual activity was found to be 84% in [1]; 81% in [10]; 100% in assay [2]; 95% in assay [3]; 97% in [8]; 90% in [9].

In the case of `CC(C)(C)n1nc(Cc2cccc3ccccc23)c2c(N)ncnc21`, in assay [1], the residual activity amounted to 86%.

As for `O=c1[nH]c2ccccc2n1C1CCN(Cc2ccc(-c3nc4cc5[nH]cnc5cc4nc3-c3ccccc3)cc2)CC1`, the residual activity in assay [1] was found to be 93%; in assay [10], 95%; in assay [2], 98%; in [3], 78%; in [6] it was 87%; in assay [7], 98%. In addition, the residual activity in [8] came out at 109%; in [9] it was 85%; in [4] it was 133%; in assay [5], 143%.

`COc1ccc2c(c1)/C(=C/c1cnc[nH]1)C(=O)N2`: the residual activity in [1] was determined as 100%; in [10] it was 97%; in assay [3] it was 51%.

In the case of `Ic1cccc(CSc2nnc(-c3ccncc3)o2)c1`, the residual activity in assay [1] amounted to 90%.

On to `c1cc(-c2cnn3cc(-c4ccc(OCCN5CCCCC5)cc4)cnc23)ccn1`, for which the residual activity in assay [1] stood at 76%; in [10] it was 84%; in assay [6], 124%; in [7], 76%; in [9], 69%; in assay [5], 80%.

Take `CCCC(=O)Oc1ccc2[nH]c(C(=O)c3cc4ccccc4[nH]3)cc2c1`: the residual activity in assay [1] was determined as 83%.

Take `CC(C)c1nn(-c2c(Cl)cccc2Cl)c2nc(Cc3ccc(OCCO)cc3)[nH]c(=O)c12`: the residual activity in [1] amounted to 94%.

For `COc1cc2ncnc(Nc3ccc(OCc4ccccc4)cc3)c2cc1OC`, the residual activity in [1] stood at 94%; in assay [10], 100%; in assay [2] it was 104%; in [3] it was 112%; in assay [6], 89%; in [7] it was 112%. Moreover, the residual activity in [8] came out at 108%; in [9], 93%; in [4], 105%; in assay [5] it was 103%.

As for `CCn1cnc2c(Nc3cccc(Cl)c3)nc(N[C@@H]3CCCC[C@@H]3N)nc21`, the residual activity amounted to 96% in [1]; 85% in [10]; 92% in assay [2]; 76% in [3]; 124% in [6]; 67% in [7]. The figures for the residual activity in assay [9], in [4] and in assay [5] were 78%, 123% and 80%, respectively.

Take `O=C1NC(=O)C(c2cn(CCCO)c3ncccc23)=C1c1cnccn1`: the residual activity in assay [1] stood at 94%.

As to `CO[C@H]1C[C@@H]2CC[C@@H](C)[C@@](O)(O2)C(=O)C(=O)N2CCCC[C@H]2C(=O)O[C@H]([C@H](C)C[C@@H]2CC[C@@H](O)[C@H](OC)C2)CC(=O)[C@H](C)/C=C(\C)[C@@H](O)[C@@H](OC)C(=O)[C@H](C)C[C@H](C)/C=C/C=C/C=C/1C`, the residual activity in assay [1] came to 95%.

Turning to `Nc1ccc2ncnc(NCCc3ccc(Oc4ccccc4)cc3)c2c1`, the residual activity in [1] worked out at 94%.

For the molecule `COc1ccc2c(c[n+](C)c3c4cc5c(cc4ccc23)OCO5)c1OC`, the residual activity in assay [1] stood at 94%; in [10] it was 71%; in [2], 99%; in assay [3] it was 91%; in [6] it was 98%; in [7] it was 90%. The results for the residual activity in assay [4] and in assay [5] were 111% and 126%, respectively.

With `CCc1nc(-c2ccc(OC)cc2)[nH]c1-c1ccncc1`, the residual activity in [1] stood at 101%; in [10], 100%.

For the molecule `O=C1Nc2ccc3ncsc3c2/C1=C/c1c[nH]cn1`, the residual activity in assay [1] was determined as 85%; in assay [10] it was 63%; in [2] it was 71%; in assay [3] it was 32%; in assay [6] it was 55%; in [7], 17%. Moreover, the residual activity was 113% in assay [8], 82% in [9], 120% in assay [4] and 105% in assay [5].

For the molecule `CC(C)(C)c1cc(C=C(C#N)C#N)cc(Br)c1O`, the residual activity in assay [1] is 101%; in assay [2], 104%; in [3], 103%; in assay [6] it was 109%; in [8] it was 115%; in [4], 98%. In addition, the residual activity in [5] came out at 107%.

`C[S+]([O-])c1ccc(-c2nc(-c3ccc(F)cc3)c(-c3ccncc3)[nH]2)cc1` (stereo not drawn): the residual activity in [1] came out at 85%; in assay [10], 84%; in assay [2], 90%; in [3], 103%; in assay [6], 132%; in [7] it was 111%. For the same molecule, the residual activity came out at 94% in assay [8], 46% in assay [9], 122% in [4] and 102% in assay [5].

On to `O=[N+]([O-])/C=C/c1ccc2c(c1)OCO2`, for which the residual activity came out at 85% in assay [1]; 90% in [10]; 95% in assay [2]; 127% in assay [3]; 63% in assay [6]; 68% in assay [7]. For the same molecule, the residual activity in assay [8] is 100%; in [9], 97%; in assay [4], 137%; in assay [5] it was 134%.

Regarding `N/C(=N\[N+](=O)[O-])N/N=C\c1ccc(-c2cccc([N+](=O)[O-])c2)o1`, the residual activity in [1] came to 93%; in assay [10], 89%; in assay [8] it was 100%; in assay [9] it was 99%; in [4], 98%; in assay [5], 84%.
